Laboratory results from PubChem BioAssay (NCATS).
Inconclusive results are not listed. Some structures have more than one record in an assay (separate samples or runs), and their calls can disagree. Calls of active or inactive are those of the source. Unless noted, the call rests on the fitted dose curve; in most records, active means well fitted curve in the direction sought with a large enough effect; inconclusive means small, poorly fitted or top-dose-only effect, or another doubt; inactive means no such curve, though single readings can be large; an effect the other way counts as inactive or inconclusive.

How the values were obtained:
[1] = molecular target: Beta-2 adrenergic receptor (Homo sapiens) (UniProt P07550); assay: qHTS validation assay of beta-arrestin-biased ligands of beta2-adrenergic receptor (AID 485366); further: 0% is about no effect
Outline: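 Luminescence from a tTA-responsive luciferase, induced when recombinant beta-arrestin is recruited to recombinant beta2-AR, served as the agonism signal. Cells were exposed to compound for 18 hr at 37 degrees C; titrations spanned up to 46 microM.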

[2] = molecular target: ATP-dependent 6-phosphofructokinase (Trypanosoma brucei brucei) (UniProt O15648); assay: qHTS Validation Assay to Find Inhibitors of T. brucei phosphofructokinase (AID 485368); further: potency means the concentration at half of the fitted maximal effect
Outline: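 Activity was normalized between 1x (1.25 nM) PFK wells as no inhibition and enzyme-free wells as full inhibition, from luminescence after ADP-Glo detection of ADP made from 0.5 mM F6P and 0.1 mM ATP over 45 min.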

[3] = molecular target: Thioredoxin reductase 1, cytoplasmic (Rattus norvegicus) (UniProt O89049); assay: qHTS Assay for Substrates of Mammalian Selenoprotein Thioredoxin Reductase 1 (TrxR1) (AID 488772);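 further: NADPH fluorescence in the first read after selenite addition and not the 8 min delta; series mostly up to about 57 µM; 0% is about no effect; a drop in NADPH fluorescence below the no-compound background marks a TrxR1 substrate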
Outline: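 Quantitative HTS in Tris-HCl buffer at pH 7.5 with EDTA and Tween-20, using rat TrxR1, 400 uM NADPH and 400 uM selenite (final). A fall in initial NADPH fluorescence relative to background marked substrate behaviour.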

[4] = molecular target: Thioredoxin reductase 1, cytoplasmic (Rattus norvegicus) (UniProt O89049); assay: qHTS Assay for Inhibitors of Mammalian Selenoprotein Thioredoxin Reductase 1 (TrxR1) (AID 488773);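 further: drop in NADPH fluorescence over an 8 min run after selenite addition; series mostly up to about 57 µM; on the % scale 0 is the no-effect control and ±100 the full control effect; nearly all actives have a fitted effect of over 40% in size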
Outline: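 Steps: enzyme (90 nM) plus NADPH (400 uM final), 5 min at ~22 deg C; compound added, 15 min; selenite (400 uM final) added; fluorescence followed for 8 min. Concentration-response curves derived from the normalized delta values.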

[5] = molecular target: M-phase phosphoprotein 8 (Homo sapiens) (UniProt Q99549); assay: qHTS Validation Assay for Inhibitors for MPP8 Chromodomain Interactions with Methylated Histone Tails (AID 488949); further: nearly all actives have a fitted effect of over 55% in size; further: potency means the concentration at half of the fitted maximal effect
Outline: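 Disruption of the preformed MPP8–trimethyl-H3K9 peptide complex (both 50 nM, 30 min, RT) is measured after 30 min compound exposure, using AlphaScreen proximity beads; aurintricarboxylic acid titration serves as plate control.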

[6] = molecular target: Chromobox protein homolog 1 (Homo sapiens) (UniProt P83916); assay: qHTS Validation Assay for Inhibitors of HP1-beta Chromodomain Interactions with Methylated Histone Tails (AID 488953); further: nearly all actives have a fitted effect of over 50% in size; further: potency means the concentration at half of the fitted maximal effect
Outline: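 Measured as loss of AlphaScreen luminescence from streptavidin donor and nickel acceptor beads (10 ug/mL final) bridging HP1-beta and biotin-H3(1-18)K9me3, each 50 nM. Compounds met the preassembled complex for 30 min at RT.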

[7] = molecular target: Methanococcus maripaludis chaperonin (MmCpn) (UniProt Q6LX38); assay: High-Throughput Screening for Modulators of Cytosolic Chaperonin Activity: MmCpn Primary Screen (AID 488978);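 further: 50 nM MmCpn enzyme hydrolysing 30 µM ATP at 37 °C; 0% is about no effect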
Outline: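 Measures ATPase turnover of the M. maripaludis chaperonin (50 nM final) against 30 uM ATP over 10 min at 37C, with compound added 5 min beforehand at room temperature. ADP is quantified by HTRF immunodetection.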

[8] = molecular target: Thyrotropin receptor (Homo sapiens) (UniProt P16473); assay: qHTS Assay for Antagonists of the Thyroid Stimulating Hormone Receptor (AID 488980); further: series mostly up to about 58 µM; 0% is about no effect
Outline: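 Cells expressing human TSHR (HEK293) are dispensed in HBSS/HEPES containing 70 uM RO 20-1724, compound is added, then TSH at EC80 (4 nM final). Antibody in lysis buffer follows, 30 minutes at room temperature before HTRF detection.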

[9] = molecular target: D(1A) dopamine receptor (Homo sapiens) (UniProt P21728); assay: HTS Assay for Allosteric Agonists of the Human D1 Dopamine Receptor: Primary Screen for Agonists (AID 488981); further: potency means the concentration at half of the fitted maximal effect; on activation: 0% is about no effect
Outline: (§1)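 Calcium flux in an inducible, force-coupled HEK293 Trex D1 line (overnight at 30 C): agonist mode is the 180 s kinetic read after compound; potentiator mode is the following 180 s read after dopamine at EC20.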

[10] = molecular target: D(1A) dopamine receptor (Homo sapiens) (UniProt P21728); assay: HTS Assay for Allosteric Agonists of the Human D1 Dopamine Receptor: Primary Screen for Potentiators (AID 488982); further: 0% is about no effect
Outline: as §1

[11] = molecular target: ATP-dependent 6-phosphofructokinase (Trypanosoma brucei brucei) (UniProt O15648); assay: qHTS Assay to Find Inhibitors of T. brucei phosphofructokinase: hit validation (AID 492961);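 further: luminescence reports ADP formed as PFK phosphorylates fructose-6-phosphate with ATP; series mostly up to about 51 µM; on the % scale 0 is the no-effect control and ±100 the full control effect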
Outline: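 In this biochemical qHTS validation, titrated compounds were tested against 1.25 nM PFK with 0.1 mM ATP and 0.5 mM F6P. Percent activity came from controls lacking or containing enzyme.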

[12] = Validation screen for small molecules that induce genotoxicity in human embryonic kidney (HEK293T) cells expressing luciferase-tagged ELG1 (AID 493106); further: 0% is about no effect
Outline: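 Reporter-gene quantitative HTS in HEK293T cells carrying luciferase-tagged ELG1, whose level climbs under genotoxic stress. Compound exposure lasts 16 hr at 37 °C before luciferase detection.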

[13] = molecular target: Thyrotropin-releasing hormone receptor (Homo sapiens) (UniProt P34981); assay: qHTS for Small Molecule Agonists and Allosteric Enhancers of Human TRH Receptor: Validation Screen for Agonists (AID 493127;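 active means calcium activation more than 3 SD above the typical response in the agonist read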;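 further: intracellular calcium rise by fluo-8 fluorescence before TRH EC20 addition; 0% is about no effect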); settings: TRH receptor agonist cell assay; at 2 µM; stronger effect = higher value
Outline: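 Gq-coupled calcium mobilization in TRHR cells after compound addition, monitored kinetically with fluo-8 dye on an FDSS reader.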

[14] = qHTS for Inhibitors of Cell Surface uPA Generation: Validation Assay (AID 493164);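 further: RAW 264.7 macrophage cells exposed to compound for 18 h; 0% is about no effect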
Outline: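 RAW 264.7, 4000 cells/well, o/n plating; cpd 7-pt 1:5 dilution 2.45 nM–38.3 uM final; 18 h, 37 C/5% CO2; ATP-Lite, 5 s luminescence exposure.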

[15] = molecular target: Galactokinase (Homo sapiens) (UniProt P51570); assay: qHTS Validation Assay for Inhibitors of Human Galactokinase (GALK) (AID 493189); further: 0% is about no effect
Outline: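 Compounds were pin-transferred into ATP buffer, then GALK-galactose mix was added (final 5 nM enzyme, 100 uM galactose, 35 uM ATP). After 1 h at room temperature, remaining ATP was measured luminescently.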

[16] = Quantitative high throughput screen for delayed death inhibitors of the malarial parasite plastid, 96 hour incubation (AID 488745); further: nearly all actives have a fitted effect of over 70% in size; further: potency means the concentration at half of the fitted maximal effect
Outline: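 Growth of reporter-bearing P. falciparum in red cells is measured after 96 h with compound, covering two erythrocytic cycles. Luminescence from the integrated luciferase serves as the growth signal.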

[17] = Quantitative high throughput screen for delayed death inhibitors of the malarial parasite plastid, 48 hour incubation (AID 488752); further: nearly all actives have a fitted effect of over 65% in size; further: potency means the concentration at half of the fitted maximal effect
Outline: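 One parasite generation (48 h, 37 C, 5% CO2) of luciferase-reporter P. falciparum in erythrocytes is run with test compound; decreased luminescence indicates inhibited growth.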

[18] = molecular target: Flap endonuclease 1 (Homo sapiens) (UniProt P39748); assay: qHTS Validation Assay for the Inhibitors of Human Flap endonuclease 1 (FEN1) (AID 488816); further: on the % scale 0 is the no-effect control and ±100 the full control effect
Outline: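 Readings taken at 0 and 15 min after starting the reaction with 50 nM (final) substrate supplied the signal. Compounds had first sat with 10 nM FEN1 reagent for 15 min at room temperature. Values come from Hill-equation concentration-response fits.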

[19] = molecular target: Transient receptor potential cation channel subfamily V member 1 (Homo sapiens) (UniProt Q8NER1); assay: HTS Assay for Compounds that Act as Enhancers of the Vanilloid Receptor 1 (AID 488979); further: 0% is about no effect
Outline: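 Calcium influx kinetics via Fluo-8 (480/520 nm) in TRPV1-expressing cells, 2000/well cultured overnight at 35.5C. Compound-alone read 3 min (agonist phase), followed by EC20 capsaicin challenge for 2 min (enhancer phase).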

[20] = Nrf2 qHTS screen for inhibitors: Validation (AID 493153; active means well fitted inhibition curve with a large enough effect in the main read-out, with a control signal flat, not every such curve was filed as active); settings: viability change: measured here: cytotoxicity max response
Outline: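 Dose-response validation uses reporter A549 cells with firefly luciferase under an antioxidant response element. Compounds stay on cells 18-24 h at 37°C, and luminescence indicates Nrf2-driven transcription.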

Chain of Galactokinase (Homo sapiens) (P51570 whole entry, looked up): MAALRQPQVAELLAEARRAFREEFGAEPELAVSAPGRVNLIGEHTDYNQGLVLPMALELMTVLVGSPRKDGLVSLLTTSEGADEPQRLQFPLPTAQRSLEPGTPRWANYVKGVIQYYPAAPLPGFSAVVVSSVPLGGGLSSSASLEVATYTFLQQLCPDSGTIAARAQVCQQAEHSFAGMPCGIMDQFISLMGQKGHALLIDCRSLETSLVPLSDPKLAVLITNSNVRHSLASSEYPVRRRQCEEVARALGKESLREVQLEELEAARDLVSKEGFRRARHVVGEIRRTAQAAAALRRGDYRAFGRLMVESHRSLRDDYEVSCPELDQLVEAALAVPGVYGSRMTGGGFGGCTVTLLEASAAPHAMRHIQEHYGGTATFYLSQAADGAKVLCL
Chain of M-phase phosphoprotein 8 (Homo sapiens) (Q99549 whole entry, looked up): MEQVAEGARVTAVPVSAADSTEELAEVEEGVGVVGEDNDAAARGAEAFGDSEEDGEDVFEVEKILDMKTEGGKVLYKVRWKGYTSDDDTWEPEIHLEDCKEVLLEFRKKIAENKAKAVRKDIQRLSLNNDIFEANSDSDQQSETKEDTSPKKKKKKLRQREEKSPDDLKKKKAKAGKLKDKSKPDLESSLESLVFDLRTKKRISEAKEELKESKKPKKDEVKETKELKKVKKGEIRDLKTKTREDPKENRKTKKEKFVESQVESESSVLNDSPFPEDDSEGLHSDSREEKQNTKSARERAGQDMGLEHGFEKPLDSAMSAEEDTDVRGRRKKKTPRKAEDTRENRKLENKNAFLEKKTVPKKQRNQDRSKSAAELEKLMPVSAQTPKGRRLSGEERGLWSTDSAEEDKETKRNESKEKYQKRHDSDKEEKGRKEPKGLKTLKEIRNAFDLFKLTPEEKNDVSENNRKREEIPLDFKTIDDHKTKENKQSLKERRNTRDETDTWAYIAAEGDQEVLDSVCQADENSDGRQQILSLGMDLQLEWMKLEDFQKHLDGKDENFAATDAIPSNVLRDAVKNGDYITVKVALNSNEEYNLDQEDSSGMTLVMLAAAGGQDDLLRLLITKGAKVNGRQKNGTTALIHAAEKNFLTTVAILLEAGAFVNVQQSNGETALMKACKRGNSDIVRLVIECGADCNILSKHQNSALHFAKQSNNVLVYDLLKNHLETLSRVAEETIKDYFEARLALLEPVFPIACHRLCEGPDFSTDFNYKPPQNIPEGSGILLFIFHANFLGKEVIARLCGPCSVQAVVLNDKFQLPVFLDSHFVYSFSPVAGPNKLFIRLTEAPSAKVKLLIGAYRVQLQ
Chain of Transient receptor potential cation channel subfamily V member 1 (Homo sapiens) (Q8NER1 whole entry, looked up): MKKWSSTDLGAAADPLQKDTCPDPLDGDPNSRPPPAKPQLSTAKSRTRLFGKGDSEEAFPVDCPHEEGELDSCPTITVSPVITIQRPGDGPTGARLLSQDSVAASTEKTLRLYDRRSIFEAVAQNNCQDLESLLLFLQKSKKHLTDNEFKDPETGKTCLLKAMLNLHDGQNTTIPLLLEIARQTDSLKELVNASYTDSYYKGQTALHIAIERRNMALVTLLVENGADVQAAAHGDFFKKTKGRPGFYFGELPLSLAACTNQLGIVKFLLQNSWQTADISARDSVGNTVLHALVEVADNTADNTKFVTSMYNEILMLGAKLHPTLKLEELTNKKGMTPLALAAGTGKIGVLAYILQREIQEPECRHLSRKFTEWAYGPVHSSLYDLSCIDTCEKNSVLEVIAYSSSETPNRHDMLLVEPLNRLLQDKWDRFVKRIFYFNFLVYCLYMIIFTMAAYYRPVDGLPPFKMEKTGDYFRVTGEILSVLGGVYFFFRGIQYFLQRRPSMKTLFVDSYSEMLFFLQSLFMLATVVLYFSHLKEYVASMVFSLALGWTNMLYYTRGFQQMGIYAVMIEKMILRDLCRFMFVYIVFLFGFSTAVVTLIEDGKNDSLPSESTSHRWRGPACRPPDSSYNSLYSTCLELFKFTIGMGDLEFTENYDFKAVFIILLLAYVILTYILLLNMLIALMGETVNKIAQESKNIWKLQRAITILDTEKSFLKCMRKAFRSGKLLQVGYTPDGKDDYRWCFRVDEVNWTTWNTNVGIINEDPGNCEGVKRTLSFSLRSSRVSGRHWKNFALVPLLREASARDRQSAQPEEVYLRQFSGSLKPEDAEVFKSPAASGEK
Chain of Chromobox protein homolog 1 (Homo sapiens) (P83916 whole entry, looked up): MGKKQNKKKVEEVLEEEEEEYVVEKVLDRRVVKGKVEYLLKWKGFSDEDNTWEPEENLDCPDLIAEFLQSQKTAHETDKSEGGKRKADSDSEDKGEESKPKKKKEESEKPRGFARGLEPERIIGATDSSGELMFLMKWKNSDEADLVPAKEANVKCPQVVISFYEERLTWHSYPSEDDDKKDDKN
Chain of Thyrotropin receptor (Homo sapiens) (P16473 whole entry, looked up): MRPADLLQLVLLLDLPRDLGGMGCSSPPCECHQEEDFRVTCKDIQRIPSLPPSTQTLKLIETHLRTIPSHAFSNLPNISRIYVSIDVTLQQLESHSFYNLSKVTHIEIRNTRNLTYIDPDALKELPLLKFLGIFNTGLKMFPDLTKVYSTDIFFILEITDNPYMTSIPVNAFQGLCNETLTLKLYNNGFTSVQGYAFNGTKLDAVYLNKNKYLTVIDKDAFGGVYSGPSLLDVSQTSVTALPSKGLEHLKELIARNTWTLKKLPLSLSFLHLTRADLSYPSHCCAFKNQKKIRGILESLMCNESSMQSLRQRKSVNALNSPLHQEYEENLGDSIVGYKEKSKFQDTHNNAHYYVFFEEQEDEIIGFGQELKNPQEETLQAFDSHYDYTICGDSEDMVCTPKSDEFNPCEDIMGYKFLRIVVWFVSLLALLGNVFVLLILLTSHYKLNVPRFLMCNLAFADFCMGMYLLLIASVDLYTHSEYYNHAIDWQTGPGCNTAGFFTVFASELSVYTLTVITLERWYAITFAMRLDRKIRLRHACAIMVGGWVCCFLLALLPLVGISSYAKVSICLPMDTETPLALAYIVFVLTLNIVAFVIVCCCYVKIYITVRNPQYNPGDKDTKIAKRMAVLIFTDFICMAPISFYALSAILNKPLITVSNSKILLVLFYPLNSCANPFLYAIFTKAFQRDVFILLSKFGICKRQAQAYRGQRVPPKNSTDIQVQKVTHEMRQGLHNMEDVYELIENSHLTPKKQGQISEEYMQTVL
Chain of Flap endonuclease 1 (Homo sapiens) (P39748 whole entry, looked up): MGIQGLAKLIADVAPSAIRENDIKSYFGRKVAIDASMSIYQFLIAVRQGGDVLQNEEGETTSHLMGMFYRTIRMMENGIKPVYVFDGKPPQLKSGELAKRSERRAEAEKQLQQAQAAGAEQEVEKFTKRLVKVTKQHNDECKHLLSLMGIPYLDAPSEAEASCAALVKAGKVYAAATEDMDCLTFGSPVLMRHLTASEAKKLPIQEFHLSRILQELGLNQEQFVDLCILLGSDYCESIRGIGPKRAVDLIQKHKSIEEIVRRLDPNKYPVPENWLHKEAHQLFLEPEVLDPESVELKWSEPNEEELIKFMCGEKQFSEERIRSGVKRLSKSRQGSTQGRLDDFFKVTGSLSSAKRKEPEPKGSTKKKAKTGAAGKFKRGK
Chain of Thioredoxin reductase 1, cytoplasmic (Rattus norvegicus) (O89049 whole entry, looked up): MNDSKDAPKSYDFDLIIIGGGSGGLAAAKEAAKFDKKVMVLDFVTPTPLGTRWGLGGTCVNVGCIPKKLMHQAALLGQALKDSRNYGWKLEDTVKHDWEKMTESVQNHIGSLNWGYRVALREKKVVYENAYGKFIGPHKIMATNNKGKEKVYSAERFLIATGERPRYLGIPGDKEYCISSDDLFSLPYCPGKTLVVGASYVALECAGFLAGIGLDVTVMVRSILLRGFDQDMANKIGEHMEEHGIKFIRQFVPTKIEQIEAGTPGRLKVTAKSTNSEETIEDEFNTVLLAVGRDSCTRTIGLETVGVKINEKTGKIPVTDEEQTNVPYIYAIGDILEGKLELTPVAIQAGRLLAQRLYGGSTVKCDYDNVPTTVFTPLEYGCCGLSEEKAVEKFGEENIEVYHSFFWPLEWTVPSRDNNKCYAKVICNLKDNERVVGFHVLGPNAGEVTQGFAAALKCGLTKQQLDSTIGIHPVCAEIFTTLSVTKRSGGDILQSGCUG
Chain of ATP-dependent 6-phosphofructokinase (Trypanosoma brucei brucei) (O15648 whole entry, looked up): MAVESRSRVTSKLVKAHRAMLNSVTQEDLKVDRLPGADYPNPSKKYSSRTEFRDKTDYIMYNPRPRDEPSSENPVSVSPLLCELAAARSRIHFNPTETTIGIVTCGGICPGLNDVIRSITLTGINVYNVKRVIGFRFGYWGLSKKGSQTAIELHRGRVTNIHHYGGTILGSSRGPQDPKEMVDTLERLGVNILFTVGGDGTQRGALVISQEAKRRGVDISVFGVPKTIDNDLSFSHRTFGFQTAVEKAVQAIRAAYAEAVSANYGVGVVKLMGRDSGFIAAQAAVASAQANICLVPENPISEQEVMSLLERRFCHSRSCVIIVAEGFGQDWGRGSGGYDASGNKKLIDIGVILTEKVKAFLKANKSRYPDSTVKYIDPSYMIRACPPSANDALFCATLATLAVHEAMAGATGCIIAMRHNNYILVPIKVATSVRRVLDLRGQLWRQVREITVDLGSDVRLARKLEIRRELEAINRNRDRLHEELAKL
Chain of Beta-2 adrenergic receptor (Homo sapiens) (P07550 whole entry, looked up): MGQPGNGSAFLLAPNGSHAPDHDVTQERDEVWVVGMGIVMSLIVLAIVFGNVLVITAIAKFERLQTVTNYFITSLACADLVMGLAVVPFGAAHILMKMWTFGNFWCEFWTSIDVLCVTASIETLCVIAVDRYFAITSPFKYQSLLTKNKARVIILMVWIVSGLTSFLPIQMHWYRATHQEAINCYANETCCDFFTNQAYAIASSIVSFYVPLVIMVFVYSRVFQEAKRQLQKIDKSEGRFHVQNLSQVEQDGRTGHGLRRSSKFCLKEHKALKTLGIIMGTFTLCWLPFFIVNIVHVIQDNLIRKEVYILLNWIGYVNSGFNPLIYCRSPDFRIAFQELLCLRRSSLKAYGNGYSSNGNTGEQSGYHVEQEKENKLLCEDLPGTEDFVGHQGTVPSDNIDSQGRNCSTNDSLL

CNCCC=C1c2ccccc2CCc2ccccc21
inactive: outcome [1] | Potency [2] | outcome [3] | outcome [4] | Potency [5] | Potency [6] | outcome [7] | outcome [8] | outcome [10] | outcome [11] | outcome [12] | activation [13] 0.625% | outcome [14] | outcome [15]
active: Potency [9] 20 µM

NC(CS)C(=O)O (configuration not stated)
inactive: outcome [11]

COc1cc(NS(C)(=O)=O)ccc1Nc1c2ccccc2nc2ccccc12
39.8 µM (active) and inactive: Potency [5]
active: Potency [16] 1.17 µM | Potency [17] 1.85 µM | Potency [6] 79.4 µM
inactive: outcome [1] | Potency [2] | outcome [3] | outcome [4] | outcome [18] | outcome [7] | outcome [19] | outcome [8] | Potency [9] | outcome [10] | outcome [11] | activation [13] -3.12% | outcome [14] | outcome [15]

C[C@@H]1C(=O)NC2=Nc3cccc(Cl)c3CN21
inactive: outcome [1] | Potency [16] | Potency [17] | outcome [3] | outcome [4] | outcome [18] | Potency [5] | Potency [6] | outcome [7] | outcome [19] | outcome [8] | Potency [9] | outcome [10] | outcome [11] | outcome [12] | activation [13] 1.06% | outcome [20] | outcome [14] | outcome [15]
3.84%: viability change [20]

CCCn1c(=O)[nH]c(=O)c2[nH]cnc21
7.08%: viability change [20]
inactive: outcome [1] | Potency [16] | Potency [17] | outcome [3] | outcome [4] | outcome [18] | Potency [5] | Potency [6] | outcome [7] | outcome [19] | outcome [8] | Potency [9] | outcome [10] | outcome [12] | outcome [20] | outcome [14] | outcome [15]

Nc1cc(Cl)c(NC2=NCCN2)c(Cl)c1
1.6%: viability change [20]
inactive: outcome [1] | Potency [16] | Potency [17] | outcome [3] | outcome [4] | outcome [18] | Potency [5] | Potency [6] | outcome [7] | outcome [19] | outcome [8] | Potency [9] | outcome [10] | outcome [11] | outcome [12] | activation [13] 1.12% | outcome [20] | outcome [14] | outcome [15]

COC(=O)[C@@H]1CC2=CC(=O)CC[C@]2(C)[C@@]23O[C@@H]2C[C@@]2(C)[C@@H](CC[C@@]24CCC(=O)O4)[C@H]13
inactive: outcome [11]

Oc1ccc(O)cc1
-9.14%: viability change [20]
inactive: outcome [1] | outcome [3] | outcome [4] | outcome [18] | Potency [5] | outcome [7] | outcome [19] | outcome [8] | Potency [9] | outcome [10] | outcome [12] | activation [13] 0.688% | outcome [20] | outcome [14] | outcome [15]
active: Potency [2] 10.7 µM | Potency [16] 10.4 µM | Potency [17] 8.28 µM
